Results filed as inconclusive are left out. Entries that show only a call come without a potency. Calls of active or inactive are those of the source. Calls follow the shape of the dose curve; as a rule, active = well fitted activation curve with a large enough effect in the signal ratio in the repeat runs (not every such curve was filed as active); inconclusive = weak or mixed curves, or effect the other way; inactive = flat fitted curve, though single readings scatter; the % refers to the signal ratio.
These molecules were tested against Estrogen receptor beta (Homo sapiens) (UniProt Q92731) (assay: qHTS assay to identify small molecule agonists of the estrogen receptor beta (ER-beta) signaling pathway (AID 1259377)). Settings: ER-beta-UAS-bla HEK293T, beta-lactamase FRET ratio, 16 h; series mostly up to 92.4 µM.
Source text: U.S. Tox21 Program National Center for Advancing Translational Sciences [NCATS] NIH Chemical Genomics Center [NCGC] U.S. Environmental Protection Agency [EPA] National Institutes of Environmental Health Sciences [NIEHS] National Toxicology Program [NTP] U.S. Food and Drug Administration [FDA] Tox21 Assay Overview: Estrogen receptor (ER), a nuclear hormone receptor, plays an important role in development, metabolic homeostasis and reproduction. Two subtypes of ER, ER-alpha and ER-beta, have similar expression patterns with some uniqueness in both types. Endocrine disrupting chemicals (EDCs) and their interactions with steroid hormone receptors like ER causes disruption of normal endocrine function. To identify the compounds that activate ER signaling, an ER beta-UAS-bla GripTite cell line (Life technologies, Madison, WI, USA) containing a beta-lactamase reporter gene under the control of an Upstream Activator Sequence (UAS) was used to screen Tox21 10K compound library.
Tox21 Assay Protocol Summary: ER-beta-UAS-bla HEK293T cells were dispensed at 2,000 cells/5 uL of assay medium containing 2% charcoal stripped FBS per well into black wall/clear-bottom 1536-well plates using a Multidrop Combi (ThermoFisher Scientific, Waltham, MA) dispenser. After the assay plates were incubated at a 37C and 5% CO2 for 6 hr, 23 nL of compounds dissolved in DMSO, positive controls or DMSO only was transferred to the assay plate by a Pintool station (Kalypsys, San Diego, CA). The plates were incubated at 37C and 5% CO2 for 16 hr. Then 1 uL of LiveBLAzerTM B/G FRET substrate was added using a BioRAPTR FRD (Flying Reagent Dispenser, Aurora Discovery, San Diego, CA). After the plates were incubated at room temperature for 2 hours, fluorescence intensity was measured by an Envision plate reader (PerkinElmer, Shelton, CT).

Chain of Estrogen receptor beta (Homo sapiens) (Q92731 whole entry, looked up): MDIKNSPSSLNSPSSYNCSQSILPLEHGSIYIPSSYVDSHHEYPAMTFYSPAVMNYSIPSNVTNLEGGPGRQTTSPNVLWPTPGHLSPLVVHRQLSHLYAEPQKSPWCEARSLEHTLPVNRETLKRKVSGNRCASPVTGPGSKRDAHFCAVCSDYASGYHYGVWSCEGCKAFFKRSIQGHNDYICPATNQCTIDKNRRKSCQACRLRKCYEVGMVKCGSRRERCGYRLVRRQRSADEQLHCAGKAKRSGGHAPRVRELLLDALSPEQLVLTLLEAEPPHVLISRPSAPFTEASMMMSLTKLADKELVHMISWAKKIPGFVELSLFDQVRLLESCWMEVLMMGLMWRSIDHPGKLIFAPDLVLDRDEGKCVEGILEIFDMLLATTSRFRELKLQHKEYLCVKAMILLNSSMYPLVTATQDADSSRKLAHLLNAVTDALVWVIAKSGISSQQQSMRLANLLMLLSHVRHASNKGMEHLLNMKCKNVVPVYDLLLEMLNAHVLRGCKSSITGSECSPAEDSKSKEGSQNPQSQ

Row | SMILES | Potency
1 | Oc1ccc(C(c2ccc(O)cc2)C(Cl)(Cl)Cl)cc1 | inactive
2 | NCCOCCO | inactive
3 | CN1CCOCC1 | inactive
4 | CC/C=C\C/C=C\C/C=C\CCCCCCCC(=O)O | inactive
5 | c1ccc2c(c1)[nH]c1ccccc12 | inactive
6 | COc1ccc2nc(N)sc2c1 | inactive
7 | Cc1ccc2c(c1)C(=O)OC2=O | inactive
8 | Nc1cc([N+](=O)[O-])ccc1C(=O)O | inactive
9 | C=C1C[C@H]2[C@@H]3C=C(C)C4=CC(=O)CC[C@]4(C)[C@H]3CC[C@]2(C)[C@@]1(OC(C)=O)C(C)=O | inactive
10 | NCCS(=O)(=O)O | inactive
11 | c1ccc2c(c1)ccc1ncccc12 | inactive
12 | CN(C)CCCN1c2ccccc2Sc2ccc(Cl)cc21 | inactive
13 | C1COCCN1 | inactive
14 | O=C(O)COCCN1CCN(C(c2ccccc2)c2ccc(Cl)cc2)CC1 (stereo not given) | inactive
15 | IC(I)I | inactive
16 | CC(=O)OC(C)C | inactive
17 | CC(=O)[C@H]1CC[C@H]2[C@@H]3CC=C4C[C@@H](O)CC[C@]4(C)[C@H]3CC[C@]12C | inactive
18 | Cc1ccc(N)c([N+](=O)[O-])c1 | inactive
19 | O=C(CCCN1CCC(O)(c2ccc(Cl)cc2)CC1)c1ccc(F)cc1 | inactive
20 | C=CC(=O)OCCCC | inactive

Row | SMILES | Potency
21 | Brc1nc2ccccc2s1 | inactive
22 | O=Cc1ccccc1C=O | inactive
23 | O=[Se](O)O | inactive
24 | COc1ccc(C(=O)c2ccccc2O)c(O)c1 | inactive
25 | CCCCCCC(C)O (stereo not given) | inactive
26 | O=S1(=O)CCCO1 | inactive
27 | C=CCCCCCCCCCC | inactive
28 | Nc1ccc2c(O)cc(S(=O)(=O)O)cc2c1 | inactive
29 | CCO[Si](CCCNC(N)=O)(OCC)OCC | inactive
30 | CCC(=O)O[C@H]1[C@H](O[C@@H]2[C@@H](C)[C@H](O[C@H]3C[C@@](C)(OC)[C@@H](O)[C@H](C)O3)[C@@H](C)C(=O)O[C@H](CC)[C@@](C)(O)[C@H](O)[C@@H](C)C(=O)[C@H](C)C[C@@]2(C)O)O[C@H](C)C[C@@H]1N(C)C | inactive
31 | C=CCOC(=O)C(=C)C | inactive
32 | [O-]/[N+](=N\O)c1ccccc1 | inactive
33 | CN(Cc1cnc2nc(N)nc(N)c2n1)c1ccc(C(=O)N[C@@H](CCC(=O)O)C(=O)O)cc1 | inactive
34 | OC[C@H]1O[C@@H]2O[C@H]3[C@H](O)[C@@H](O)[C@@H](O[C@H]4[C@H](O)[C@@H](O)[C@@H](O[C@H]5[C@H](O)[C@@H](O)[C@@H](O[C@H]6[C@H](O)[C@@H](O)[C@@H](O[C@H]7[C@H](O)[C@@H](O)[C@@H](O[C@H]1[C@H](O)[C@H]2O)O[C@@H]7CO)O[C@@H]6CO)O[C@@H]5CO)O[C@@H]4CO)O[C@@H]3CO | inactive
35 | C=C[C@@]1(C)CC(=O)[C@]2(O)[C@@]3(C)[C@@H](O)CCC(C)(C)[C@@H]3[C@H](O)[C@H](OC(C)=O)[C@@]2(C)O1 | inactive
36 | COC(=O)CC(=O)OC | inactive
37 | Nc1ccc(O)c(N)c1 | inactive
38 | FC(F)(F)C(Cl)Br (stereo not given) | inactive
39 | CN(C)C | inactive
40 | COC(=O)C(C)Oc1ccc(Oc2ncc(C(F)(F)F)cc2Cl)cc1 (stereo not given) | inactive

Reference: PubChem BioAssay (Tox21)
